Source: PubChem (several laboratories)
CHT PAM: CHT positive allosteric modulators, primary screen, cell-based, membrane potential dye, choline EC20 | B-score at 10 µM | CHT-expressing cells; active compounds read high; LV-AA mutant CHT in HEK293 cells | High affinity choline transporter 1 (Homo sapiens), Q9GZV3 | actives 0.49% (n = 310,000);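 active = initial fluorescence not abnormally high and integrated response B-score, plate-corrected, over 3 SD above library mean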
Target sequence (Q9GZV3 whole entry, looked up): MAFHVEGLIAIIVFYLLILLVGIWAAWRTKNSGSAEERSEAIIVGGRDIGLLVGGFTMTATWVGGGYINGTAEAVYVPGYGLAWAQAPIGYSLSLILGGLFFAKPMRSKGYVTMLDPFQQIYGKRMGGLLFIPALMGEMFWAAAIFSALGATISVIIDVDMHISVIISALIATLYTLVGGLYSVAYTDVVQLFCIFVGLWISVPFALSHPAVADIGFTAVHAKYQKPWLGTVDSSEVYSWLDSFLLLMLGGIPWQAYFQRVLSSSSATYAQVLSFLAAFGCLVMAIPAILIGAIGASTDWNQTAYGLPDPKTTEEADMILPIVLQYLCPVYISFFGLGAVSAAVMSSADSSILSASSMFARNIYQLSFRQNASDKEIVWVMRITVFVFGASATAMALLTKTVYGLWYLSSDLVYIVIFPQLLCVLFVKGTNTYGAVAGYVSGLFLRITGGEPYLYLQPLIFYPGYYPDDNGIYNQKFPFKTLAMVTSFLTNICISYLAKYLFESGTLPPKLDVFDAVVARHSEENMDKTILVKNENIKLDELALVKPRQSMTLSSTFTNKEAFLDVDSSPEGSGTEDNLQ
CHT inh: inhibitors of human choline transporter CHT | CHT-expressing cells, membrane potential dye, choline response; active compounds read low | B-score at 10 µM | High affinity choline transporter 1 (Homo sapiens), Q9GZV3 | actives 0.86% (n = 310,000) | AID 488975, 2010;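 active = B-score over 3 SD under the library average, and starting fluorescence ratio not unusually high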;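 note: choline stimulus applied at its EC90 after an EC20 pre-addition; B-score computed on integrated fluorescence ratio after choline addition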
ANO1 block: TMEM16A chloride channel inhibitors, primary screen, cell-based, HTS. Anoctamin-1 (Mus musculus), Q8BHY3. HEK293 TMEM16A/YFP iodide influx fluorescence, ionomycin. normalized B-score (activity score, 25-100; higher = stronger inhibition) at 10 µM. actives 1.2% (n = 310,000). AID 588511, 2011;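 active = ratio plate-corrected score three or more library SD toward inhibition, starting fluorescence score within five deviations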;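 note: score derived from kinetic fluorescence span divided by baseline fluorescence per well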
PKA-R1A activ: activators of PKA-R1A holoenzyme, primary screen, biochemical, fluorescence polarization, Cy5-IP20, bovine R1A, mouse PKAc; PKA-R1A dissociation; scaled: DMSO 0%, 113 µM cGMP 100%; AID 504707, 2011; activation, % at 11.4 µM; cAMP-dependent protein kinase type I-alpha regulatory subunit (Bos taurus) + …; actives 0.083% (n = 340,000);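 active = percent activation above the mean of all tested compounds plus 3 SD, cut at about 19% in these data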;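 note: higher means more PKAc released from R1A so a rise in polarization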
PKA-R2B activ: activators of PKA-R2B holoenzyme, primary screen, biochemical, fluorescence polarization, Cy5-IP20, human; PKA-R2B holoenzyme dissociation; R2B truncated from residue 108, S112A mutant; 0% DMSO only, 100% 113 µM cGMP; activation, % at 11.4 µM; actives 0.079% (n = 340,000); AID 504700, 2011;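 active = activation above a cutoff set at the mean over all compounds plus 3 SD, cut at about 18% in these data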;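 note: higher means more holoenzyme dissociation and a rise in polarization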
TMEM16A act: TMEM16A chloride channel activators or potentiators, primary screen, cell-based, HTS; HEK293 TMEM16A/YFP-H148Q/I152L, iodide quench fluorescence; active compounds read low; B-score at 10 µM; Anoctamin-1 (Mus musculus), Q8BHY3; AID 623877, 2012; actives 0.3% (n = 340,000);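 active = fluorescence-ratio B-score plate-corrected deviation score at least 3 library SD below zero, with starting fluorescence score within 5 deviations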;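 note: channel opened by trigger with iodide after compound preincubation; score built on the fluorescence ratio of max minus min over baseline; more negative score means more quench and so TMEM16A activation or potentiation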
Active calls of the source: *; i = inactive; · = not tested or not shown. Only some compounds are listed: those with a hit (about 2.5% of all), similar ones and a draw of the others.

SMILES	CHT PAM	CHT inh	ANO1 block	PKA-R1A activ	PKA-R2B activ	TMEM16A act
Cc1cc(C)c(S(=O)(=O)N2CCN(C(=O)C3CCCO3)CC2)c(C)c1 (centres undefined)	·	·	·	-1	4	i
CC(Oc1ccccc1)c1ccnn1S(C)(=O)=O (centres undefined)	i	i	i	3	-8	i
CCOC(=O)C1=NN(C(=O)c2ccc(C)cc2)C(O)(c2ccc(Cl)cc2)C1 (centres undefined)	i	i	100*	1	-10	i
CC(C)OC(=O)C1CC(C)(O)C(=O)C(C(=O)OC(C)C)C1c1ccc([N+](=O)[O-])cc1 (centres undefined)	i	i	i	1	0	i
CCc1ccc(/C=C2/SC(=S)N(CCCC(=O)Nc3ccccc3C(=O)O)C2=O)cc1	i	-7.5*	100*	3	14	i
COc1cc(C(=O)N/C(=C/c2ccc(F)cc2)C(=O)NC(C(=O)O)c2ccccc2)cc(OC)c1OC (centres undefined)	i	i	i	-10	-11	i
CC(=O)c1cccc(NC(=O)NCCc2c[nH]c3ccccc23)c1	i	i	i	-3	6	i
CC1CCN(CCCNC(=O)c2cn(C)c3ccc(S(=O)(=O)N4CCCC4)cc3c2=O)CC1	6.8*	i	i	4	2	i
O=[N+]([O-])c1ccccc1/C=N/Nc1nnc(-c2ccccc2)c(-c2ccccc2)n1	i	i	i	5	-2	i
CCN(C(=O)CSc1nc(C)nc2sc(C)c(C)c12)c1ccc(F)cc1	·	·	·	-10	-11	-41*
O=c1cc(CN2CCCc3ccccc32)nc2sccn12	i	i	i	-6	-4	-11*
On1c2c(c3c4nonc4ccc31)CCCC2	i	-11*	100*	·	·	·
C/C(=N\N1CCN(c2ccc(Cl)cc2)CC1)c1cccc([N+](=O)[O-])c1	i	i	25*	-18	-15	i
O=C(NCc1ccccc1)C12CC3CC(CC(C3)C1)C2	i	i	i	-5	3	i
CCOC(=O)c1c(CSc2ccc(CC)cc2)oc2ccc(O)c(CN(C)C)c12	i	i	100*	-10	-9	i
CN(C)CCNC(=O)c1csc(Nc2cccc3ccccc23)n1	i	-9.9*	i	-7	-4	i
Cc1ccc(S(=O)(=O)Nc2nc(-c3ccccc3)cs2)cc1	i	i	i	4	3	i
COc1ccc(NC(=S)NC(NC(=O)c2cccc3ccccc23)C(Cl)(Cl)Cl)c([N+](=O)[O-])c1 (centres undefined)	i	i	i	-7	1	-7.4*
Cc1cc(N2CCCCC2)nc(N2CCOCC2)n1	i	i	i	-7	0	i
COc1cccc(N(CC(=O)NC2CCCCC2)C(=O)CCC(=O)Nc2nccs2)c1	i	i	i	2	-5	i
Cc1c(O)cc2c(c1O)C(=O)CC(c1ccccc1)O2 (centres undefined)	i	i	100*	0	-8	-6.5*
CC(OC(=O)c1ccc(Cl)nc1)C(=O)Nc1ccc2c(c1)OCO2 (centres undefined)	·	·	·	0	0	i
COC(=O)c1ccc(NC(=O)CN2CCN(S(=O)(=O)c3ccc(Br)cc3)CC2)cc1	i	i	i	10	-4	i
CC(Oc1ccc(Br)cc1)C(=O)Nc1ccc(S(=O)(=O)N(C)C2CCN(C)CC2)cc1 (centres undefined)	7.1*	i	i	-21	-6	-10*
COC(=O)c1ccccc1NC(=O)NC1CCCCC1	i	i	i	-4	-6	i
SMILES	CHT PAM	CHT inh	ANO1 block	PKA-R1A activ	PKA-R2B activ	TMEM16A act
COc1ccc(CC(=O)Nc2cccc(-c3nnc(-c4ccc(C)cc4)o3)c2)cc1OC	i	i	25*	0	12	i
CCOc1ccccc1NC(=O)C(Sc1ccccc1)c1ccccc1 (centres undefined)	i	i	100*	10	0	i
O=C(Cn1ncc2c3ccccc3n(Cc3ccccc3F)c2c1=O)NC1CC1	i	i	i	-4	6	i
COc1ccccc1NC(=O)Cc1nn(C)c(=O)c2ccccc12	i	i	25*	-17	-3	i
COc1ccc2nc3cc(Cl)ccc3c(C#N)c2c1	i	i	i	-1	-16	-7.2*
CN(C)S(=O)(=O)c1cccc(NC(=S)Nc2cc(Cl)cc(Cl)c2)c1	i	i	100*	12	7	i
CCN(CC(=O)NCc1ccc(F)cc1)Cc1cc(=O)n2ccsc2n1	i	i	i	1	0	i
NC(=O)c1cc(S(=O)(=O)N2CCCCC2)cs1	i	i	i	-2	2	i
CCOC(=O)Cc1c(C)nc2c(-c3ccc(Cl)cc3)c(C)nn2c1C	i	i	i	-6	4	-4.8*
Nc1ccc2c(c1)Oc1ccccc1C=C2	i	i	i	-7	-9	-5.3*
CCCCn1c(NC(=O)c2ccccc2Cl)c(C#N)c2nc3ccccc3nc21	i	i	100*	-8	2	i
CC(OC(=O)c1ccc(NC(=O)CC#N)cc1)C(=O)Nc1ccc(Oc2ccccc2)cc1 (centres undefined)	i	i	i	7	-3	i
COc1cc(CN2CCN(CCCc3ccccc3)C(CCO)C2)cc(OC)c1O (centres undefined)	i	i	i	3	8	i
CN(Cc1ccccc1)C(=O)CSc1nc2c(c(C(F)(F)F)n1)CCc1ccccc1-2	i	i	25*	2	10	i
O=C(OCn1nnc2ccccc2c1=O)c1ccc(S(=O)(=O)N2CCOCC2)cc1	i	i	i	-8	1	i
Cc1cc(C)nc(/N=C(\N)N2CCc3ccccc32)n1	i	i	i	7	3	i
CCc1ccc(NC(=O)CCC(=O)c2ccccc2)cc1	i	i	i	11	-3	i
Cc1ccc(O)c(CNc2cnc3ccccc3c2)c1	i	i	25*	-11	1	i
NC(N)=N/N=C/c1ccc(Cl)cc1Cl	i	-7.9*	i	-7	-10	i
CCCCCc1cc(=O)oc2c(C(CCN3CCCCC3)c3ccc4c(c3)OCO4)c(OC)cc(OC)c12 (centres undefined)	i	i	i	3	-7	i
